In the library only some 19% were active in any assay of this set; here they are far more common.
SARS PLpro yeast: qHTS of Yeast-based Assay for SARS-CoV PLP. Potency, µM (highest dose often 32.9 µM), for the others: at the highest dose activity, positive = growth rescue, most hits filed as activators. S. cerevisiae expressing SARS-CoV PLpro, growth rescue. 330,000 compounds, 0.19% hits. AID 485353, 2010; calls by dose curve; note: potency is the fitted concentration of half-maximal effect; 0% is about no effect; nearly all actives have a fitted effect of over 55% in size
Pf growth 48h: Primary qHTS for delayed death inhibitors of the malarial parasite plastid, 48 hour incubation | P. falciparum luciferase growth in erythrocytes, 48 h | Potency, µM (highest dose often 28.7 µM), inactives show top-dose activity change, negative = inhibition, most hits filed as inhibitors | 310,000 compounds, 5.9% hits; note: potency is the fitted concentration of half-maximal effect; % is set by controls: 0 for no effect and ±100 for the full control effect
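Read-out is firefly luciferase luminescence from an integrated reporter in P. falciparum, so falling signal marks reduced parasite growth. Infected erythrocytes were at 2% hematocrit and 0.1% parasitemia (final) in Albumax-supplemented RPMI 1640.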
AMA1-RON2 inh: qHTS for Inhibitors of AMA1-RON; Towards Development of Antimalarial Drug Lead: Primary Screen | Plasmodium falciparum AMA1 (3D7) - RON2 peptide interaction | AlphaScreen AMA1-biotinylated RON2 peptide binding | Potency, µM (titrated, usually from 58.2 µM), without a hit: at the highest dose activity change, negative = inhibition, most hits filed as inhibitors | 360,000 compounds, 0.2% hits;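 note: potency is the fitted concentration of half-maximal effect; 0% = vehicle wells and -100% = peptide control; nearly all actives have a fitted effect of over 45% in size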
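AMA1 (3D7) with his tag at 25 nM final met compounds first, then biotinylated RON2 peptide at 25 nM; detection used donor plus acceptor beads, 10 µg/mL apiece, read by AlphaScreen after 30 min at room temperature.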
Shiga toxin inh: A qHTS for Small Molecule Inhibitors of Shiga Toxin; Vero cells, Shiga toxin protein synthesis inhibition reporter; inhibition, % at 38.7 µM; AID 2315, 2010; 290,000 compounds, 9.2% hits; in the data active = inhibition mostly above about 28%, no sharp cut-off; inactive = mostly below about 43%; note: 0% is about no effect
Pf growth 96h: Primary qHTS for delayed death inhibitors of the malarial parasite plastid, 96 hour incubation. P. falciparum luciferase reporter growth, 96 h. Potency, µM (highest dose often 28.7 µM), for inactives: at the top dose activity change, negative = inhibition, most hits filed as inhibitors. 320,000 compounds, 6.9% hits. AID 504834, 2011; note: potency is the fitted concentration of half-maximal effect; % is set by controls: 0 for no effect and ±100 for the full control effect
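Compounds incubated with erythrocytes infected by luciferase-expressing P. falciparum (2% hematocrit, 0.05% parasitemia final) for 96 hours, 37 C in 5% CO2. Growth inhibition scored as decreased luciferase luminescence.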
Cycloheximide cs: Cycloheximide Counterscreen for Small Molecule Inhibitors of Shiga Toxin; cell reporter, cycloheximide protein synthesis inhibition counterscreen; max response, %; AID 2314, 2010; 300,000 compounds, 12% hits; in the data active = max response mostly above about 13%, no sharp cut-off; inactive = mostly below about 14%; note: read at 38.3 µM for the half of the compounds with a filed dose; 0% is about no effect
* hit, by the source's call; ? = inconclusive; . = not tested or not shown; [ ] = another dose, or the depositor's remark. Unless noted, calls come from the whole dose curve; as a rule, active = well fitted curve in the direction sought with a large enough effect; inconclusive = small, poorly fitted or top-dose-only effect, or another doubt; inactive = no such curve, though single readings can be large; an effect the other way counts as inactive or inconclusive.

SMILES	SARS PLpro yeast	Pf growth 48h	AMA1-RON2 inh	Shiga toxin inh	Pf growth 96h	Cycloheximide cs
Clc1ccc(-c2nnc(NCc3ccccc3)c3ccccc23)cc1	-95%	?	-21%	12	?	2
Cc1[nH]c(=S)[nH]c(=O)c1Cc1ccccc1	2%	28%	15%	3	13µM*	0
CC(C)CNS(=O)(=O)c1ccc(S(=O)(=O)N2CCCN(Cc3ccccc3)C2)cc1	1%	12µM*	-3%	-3	10%	4
CCC(CC)NC(=O)C1CC(=O)N(CCc2ccc(F)cc2)C1 (centres undefined)	1%	2%	-15%	15	28%	-2
Cc1noc(C)c1C(=O)NNc1cc(Cl)ccc1Cl	-4%	6%	4%	-3	7%	6
Cc1ccc(NC(=S)N(CCCN2CCOCC2)Cc2ccccn2)cc1Cl	-17%	-8%	25%	11	-1%	9
COc1ccc(CN2CSC(=S)N(Cc3ccc(OC)cc3)C2)cc1	-3%	12µM*	85%	-4	?	-2
CCc1ccc(C(=O)/C=C/Nc2ccc(S(=O)(=O)Nc3onc(C)c3C)cc2)cc1	-47%	15%	-7%[11.6 µM]	92*	-7%	50*
CCOC(=O)CSc1nc2sc3c(c2c(=O)n1C1CCCCC1)CCN(C)C3	-23%	1.5µM*	-16%	22	?	-2
COc1ccc(C=Cc2ccc3ccccc3n2)c(OC)c1	.	.	75%	.	.	.
CC1CCN(S(=O)(=O)c2ccc3c(c2)c(=O)c(C(=O)NCc2cccs2)cn3C)CC1	12%	11%	17%	-17	-15%	-4
Cc1cc(C(=O)CSc2nnc(-c3ccco3)o2)c(C)n1CC1COc2ccccc2O1 (centres undefined)	-7%	10µM*	-5%	23	4.7µM*	2
CC(C)(C)c1nnc(NC(=O)Cc2ccccc2[N+](=O)[O-])s1	-9%	-8%	6%[11.6 µM]	13	59%	-3
Cc1ccc(C(=O)Nc2ccc(CN3CCS(=O)(=O)CC3)cc2)cc1C	0%	8%	22%	73*	43%	36*
O=C(Nc1ccc2c(c1)OCO2)c1ccc(COc2ccc3c(c2)CCC3)o1	-15%	-21%	-1%	45*	-59%	43*
O=C(COn1nnc2ccc(Cl)cc21)NC1CCS(=O)(=O)C1 (centres undefined)	-2%	-2%	0%	.	-12%	.
Fc1ccc(CSc2nc3ccccc3[nH]2)c2ccccc12	-44%	.	-2%	18	?	11
CCc1ccc(NC(=O)[C@H](NC(=O)[C@@H]2Cc3ccccc3CN2)c2ccccc2)cc1	1%	-19%	46%	19	?	28*
CC(C)CC1Nc2ncnc(N3CCN(c4ccccn4)CC3)c2N(Cc2ccc(Cl)cc2)C1=O (centres undefined)	-1%	.	-2%	.	.	.
Cc1ccc(S(=O)(=O)NC(=O)Nc2cc(C)on2)cc1	0%	10%	39%	-6	0%	1
N#CNc1nc(O)cc(=O)[nH]1	2%	38%	15%	-5	19%	-2
COc1ccc(-c2cn(-c3ccccc3)c3[n+]2CCS3)cc1	-14%	0.93µM*	20%	18	0.1µM*	2
CCOC(=O)c1ccccc1-n1c(C)cc(C2N=C(N)Nc3nc4ccccc4n32)c1C (centres undefined)	-1%	.	36%	-4	1.7µM*	1
CCCCN(CC)C(=O)c1cccc(Cl)c1	0%	-1%	-3%	26	5%	5
CC1(C(=O)NS(=O)(=O)c2ccc(Cl)cc2)CCN1C(=O)CCc1ccccc1 (centres undefined)	.	.	-7%	.	.	.
SMILES	SARS PLpro yeast	Pf growth 48h	AMA1-RON2 inh	Shiga toxin inh	Pf growth 96h	Cycloheximide cs
COc1ccc(C(=O)Nc2ccc(S(=O)(=O)N3CCCCC3C)cc2)c(OC)c1OC (centres undefined)	3%	?	-11%	25	24%	14
Oc1ccccc1Nc1nc(NCc2ccco2)c2ccccc2n1	-1%	?	27%	15	2.1µM*	-1
C=CCSC(=C(C#N)C#N)c1cc2c([nH]1)CCCC2	-29%	?	-27%	3	.	25*
C[C@@H]1CCCCO[C@H](CN(C)Cc2ccc(C(=O)O)cc2)[C@H](C)CN([C@@H](C)CO)C(=O)c2cc(NC(=O)Nc3ccc(C(F)(F)F)cc3)ccc2O1	.	.	14%	.	.	.
C[C@@H](C(=O)Nc1ccc2ccccc2c1)[C@@H]1C[C@@]1(C)[C@@H](NC(=O)c1cnccn1)c1ccccc1	-10%	?	-1%	7	?	1
Cc1ccc(OCCNC(=O)c2cc(=O)[nH]c3ccccc23)cc1	2%	-1%	-1%	9	7%	-1
CCOC(=O)C1(Cc2cccc(Cl)c2)CCCN(C(=O)c2cccnc2)C1 (centres undefined)	1%	16%	-16%	37	4.7µM*	-1
O=C(Nc1nc2nccc(-c3ccccc3)n2n1)c1ccc(F)cc1	8%	23%	-1%[11.6 µM]	-9	2%	1
COc1ccc(C)cc1NC(=O)CSc1nnc(COc2ccccc2)n1Cc1ccco1	-2%	?	-3%	-21	10µM*	1
O=C(O)C1CCCC2CN3CCc4c([nH]c5ccccc45)C3C(O)C21 (centres undefined)	5%	-4%	-3%	-6	?	-2
COC(=O)C1CCN(C(=O)COC(=O)c2ccc(OC)c(S(=O)(=O)N3CCCc4ccccc43)c2)CC1	-7%	1%	0%	55*	-5%	32*
CC(C)c1ccc(NC(=O)NCc2ccccn2)cc1	-4%	-3%	-6%	68*	16%	33*
CC(=O)n1cc(/C=N/NC(=O)c2ccc(Cl)cc2)c2ccccc21	-1%	74%	-2%	61*	?	41*
Cc1ccc(CN2CCNC(=O)C2CC(=O)N(C)CCc2ccccc2)cc1 (centres undefined)	0%	?	0%	1	7.4µM*	-1
COc1ccc(-c2oc3ccccc3c2C#Cc2cncn2C)cc1	6%	0.59µM*	8%	.	0.66µM*	.
CCOC(=O)c1sc(NC(=S)NC(=O)c2ccccc2)c(C(=O)OCC)c1C	-7%	19%	29%	-6	30%	-1
COc1ccccc1N=Nc1[nH]c2ccc(C)cc2c1O	3%	17%	-1%[11.6 µM]	32*	?	22*
C=CCN1C(=O)/C(=C2/C(=O)N(CC(=O)O)c3ccccc32)S/C1=N/c1nccs1	3%	-7%	.	-6	4%	2

Bioassay records deposited in PubChem BioAssay by National Center for Advancing Translational Sciences (NCATS).
